Test systems include SR leukemia; RPMI-8226 leukemia; OVCAR-8 ovarian; OVCAR-5 ovarian; OVCAR-4 ovarian; SK-OV-3 ovarian; IGROV1 ovarian; OVCAR-3 ovarian; HS 578T breast; NCI/ADR-RES ovarian.
Experiment in all cases: NCI-60 one-dose screen, 48 h (100 = growth as untreated, 0 = no growth, -100 = all killed)
Common to all, as to conditions: 10 µM unless noted

Molecules are shown by their SMILES. Compounds without any hit were thinned out: in the full panel of roughly 83,000, 20% have a hit.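 Interpretation: 100, growth as untreated; towards 0, rising growth inhibition; 0, no net growth; 0 to -100, cell death. Compounds scoring below 10 were considered active.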 A number with no mark means an inactive call. Calls of active or inactive are those of the source.

Take `C[C@H]1[C@@H]2[C@H]3CC[C@@H]4[C@@]5(C)Cc6c([nH]c7ccccc67)C(C)(C)[C@@H]5CC[C@@]4(C)[C@]3(C)CC[C@]23CO[C@]1(C)[C@@H](C(=O)/C=C/c1ccccn1)C3`: the growth was 55.6% in the test with SR leukemia; 62.5% with RPMI-8226 leukemia; 63.3% in the test with OVCAR-8 ovarian; 108% in the test with OVCAR-5 ovarian; 83.7% in the test on OVCAR-4 ovarian; 112% in the test with SK-OV-3 ovarian. Also, the growth in the test on IGROV1 ovarian was 106%; in the test with OVCAR-3 ovarian, 96.2%; in the test on HS 578T breast it was 87.7%; in the test on NCI/ADR-RES ovarian it was 100%.

Take `Cc1ccncc1C(=O)O`: the growth in the test with SR leukemia is 120%; in the test with RPMI-8226 leukemia, 108%; in the test with OVCAR-8 ovarian, 95.5%; in the test with OVCAR-5 ovarian it was 94.7%; in the test on OVCAR-4 ovarian, 96%; with SK-OV-3 ovarian, 137%. The growth with IGROV1 ovarian was 99.6%; in the test with OVCAR-3 ovarian it was 101%; in the test on HS 578T breast, 96.5%; in the test on NCI/ADR-RES ovarian, 96.8%.

As to `COc1ccccc1-n1cnc(N)c1C(=O)c1cc(OC)c(OC)c(OC)c1`, the growth is 30.2% in the test with SR leukemia; 30.9% with RPMI-8226 leukemia; 61.8% in the test on OVCAR-8 ovarian; 79.1% in the test with OVCAR-5 ovarian; 65.9% in the test with OVCAR-4 ovarian; 48.2% with SK-OV-3 ovarian. Besides, the growth is 45.5% in the test on IGROV1 ovarian, -21.3% (active) in the test with OVCAR-3 ovarian, -12.8% (active) with HS 578T breast and 55.1% in the test on NCI/ADR-RES ovarian.

As for `Cc1ccc(-c2nc3ccc(Cl)cc3c(=O)n2N2C(=O)CSC2c2ccccc2Cl)cc1` (stereo not given), the growth in the test with SR leukemia was 80.8%; with RPMI-8226 leukemia it was 80.1%; with OVCAR-8 ovarian, 27.3%; in the test with OVCAR-5 ovarian, 82.7%; in the test on OVCAR-4 ovarian, 14.4%; in the test on SK-OV-3 ovarian it was 36.2%. In addition, the growth was 57.5% with IGROV1 ovarian, 58.6% in the test with OVCAR-3 ovarian, 56.6% with HS 578T breast and 70.6% with NCI/ADR-RES ovarian.

In the case of `Cn1cc(-c2csc(-c3cn(CCCN4CCCCC4)c4ccc(F)cc34)n2)c2cccnc21`, the growth was 65.9% in the test with SR leukemia; 69.2% with RPMI-8226 leukemia; 95.3% with OVCAR-8 ovarian; 91.8% with OVCAR-5 ovarian; 92.8% with OVCAR-4 ovarian; 99.3% with SK-OV-3 ovarian. Besides, the growth was 85.2% with IGROV1 ovarian, 93.2% in the test with OVCAR-3 ovarian, 82.5% with HS 578T breast and 89.5% in the test with NCI/ADR-RES ovarian.

For `Cn1cc(-c2csc(-c3cn(CCCN4CCCCC4)c4ccc(Br)cc34)n2)c2cccnc21`, the growth was -48.9% (active) in the test with SR leukemia; -35.3% (active) in the test with RPMI-8226 leukemia; -16.4% (active) in the test with OVCAR-8 ovarian; 30.8% in the test with OVCAR-5 ovarian; 32.3% in the test with OVCAR-4 ovarian; 75.2% in the test on SK-OV-3 ovarian. For the same compound, the growth with IGROV1 ovarian is -20.1% (active); with OVCAR-3 ovarian, -75.6% (active); with HS 578T breast, 60.8%; in the test with NCI/ADR-RES ovarian it was 19.9%.

On to `COc1ccc(OC)c(-c2c(C#N)c(-c3ccco3)nc3c2c(-c2ccccc2)nn3-c2ccccc2)c1`, for which the growth in the test with SR leukemia is 101%; in the test on RPMI-8226 leukemia, 96.7%; with OVCAR-8 ovarian, 96.2%; in the test with OVCAR-5 ovarian, 95.5%; in the test with OVCAR-4 ovarian, 103%; with SK-OV-3 ovarian it was 95.8%. For the same compound, the growth in the test on IGROV1 ovarian is 88.9%; with OVCAR-3 ovarian it was 112%; in the test with HS 578T breast, 86.2%; with NCI/ADR-RES ovarian, 93.8%.

As for `C=C1C(=O)O[C@H]2[C@H]1CC/C(COC(=O)NCCc1c[nH]c3ccccc13)=C\CC[C@@]1(C)O[C@@H]21`, the growth in the test with SR leukemia is 0.79% (active); in the test with RPMI-8226 leukemia, -25.7% (active); in the test on OVCAR-8 ovarian, 36.4%; with OVCAR-5 ovarian, 56.6%; in the test with OVCAR-4 ovarian it was 38.4%; in the test with SK-OV-3 ovarian, 89.1%. The growth is -16.6% (active) in the test on IGROV1 ovarian, -65.6% (active) in the test with OVCAR-3 ovarian, 81% in the test with HS 578T breast and 65.9% with NCI/ADR-RES ovarian.

In the case of `Cc1cc(N2CCCCC2)nc(N(CCCNc2ccnc3cc(Cl)ccc23)Cc2ccco2)n1`, the growth in the test on SR leukemia was -20.6% (active); with RPMI-8226 leukemia, -35.3% (active); with OVCAR-8 ovarian it was 42.5%; in the test on OVCAR-5 ovarian, 41.5%; with OVCAR-4 ovarian, 39.8%; with SK-OV-3 ovarian, 57.4%. The growth in the test on IGROV1 ovarian was 4.05% (active); with OVCAR-3 ovarian, 21%; in the test on HS 578T breast it was 61.3%; with NCI/ADR-RES ovarian, 4.38% (active).

In the case of `COc1cccc2c1C(=O)c1c(O)c3c(c(O)c1C2=O)C[C@@](O)(C(=O)CO)C[C@@H]3OC1C[C@H](N)[C@H](O)[C@H](C)O1` (stereo not given in full), the growth in the test on SR leukemia was -10.5% (active); in the test on RPMI-8226 leukemia it was 0.341% (active); in the test on OVCAR-8 ovarian, 4.15% (active); in the test on OVCAR-5 ovarian, 9.77% (active); in the test on OVCAR-4 ovarian, 4.65% (active); in the test with SK-OV-3 ovarian, 8.44% (active). The growth is 4.86% (active) with IGROV1 ovarian, -2.36% (active) in the test on OVCAR-3 ovarian, -12.9% (active) with HS 578T breast and 72.9% in the test on NCI/ADR-RES ovarian.

Consider `CC1(C)CC[C@]2(C(=O)NCCNCCN)CC[C@]3(C)C(=CC[C@@H]4[C@@]5(C)CCC(=O)C(C)(C)[C@@H]5CC[C@]43C)[C@@H]2C1`, for which the growth with SR leukemia was -45.6% (active); in the test with RPMI-8226 leukemia, -19.9% (active); in the test on OVCAR-8 ovarian, 21.4%; with OVCAR-5 ovarian, 106%; in the test with OVCAR-4 ovarian, 65.3%; in the test on SK-OV-3 ovarian it was 89.9%. The growth in the test on IGROV1 ovarian was 23.8%; with OVCAR-3 ovarian it was -27.2% (active); in the test on HS 578T breast it was 79%; in the test with NCI/ADR-RES ovarian, 93.2%.

With `Fc1ccc(Nc2nnc(-c3ccc(Cl)cc3)o2)cc1`, the growth in the test with SR leukemia was 90.8%; in the test on RPMI-8226 leukemia it was 99.8%; with OVCAR-8 ovarian, 86.7%; in the test with OVCAR-5 ovarian it was 98.3%; with OVCAR-4 ovarian it was 94.7%; in the test with SK-OV-3 ovarian, 77.4%. Further, the growth in the test on IGROV1 ovarian is 90.2%; in the test on OVCAR-3 ovarian, 110%; in the test on HS 578T breast, 107%; in the test with NCI/ADR-RES ovarian it was 99%.

Source of the values: PubChem BioAssay (NCI).
